Screening results as filed in PubChem BioAssay.
DT40 TDP1 no CPT: qHTS for Inhibitors of human tyrosyl-DNA phosphodiesterase 1 (TDP1): qHTS in cells in absence of CPT | DT40 Tdp1-/- hTDP1 cells, no CPT, ATP luminescence, 48 h | Potency, µM (series often up to 46.2 µM), most hits filed as inhibitors | 420,000 tested, 15% active; further: nearly all actives have a fitted effect of over 55% in size
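Growth of hTDP1-complemented DT40 Tdp1-knockout cells is measured by ATP luminescence after at least 48 hr compound exposure at 37 °C, with DMSO substituting for the 20 nM CPT used in the parallel screen.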
HT1080 IDH1KD tx: qHTS for induction of synthetic lethality in tumor cells producing 2HG: qHTS for the HT-1080-IDH1KD cell line. Potency, µM (top dose mostly 46.1 µM), hits mostly cytotoxic. HT-1080 IDH1 knockdown viability, ATP luminescence, 48 h. AID 686971, 2013. 360,000 tested, 2% active
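After a 2 h attachment period, IDH1KD HT-1080 cells took pin-transferred compound for 48 h at 37 °C; ATP-based luminescence after 10 min room-temperature reagent incubation reported viability.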
HT1080-NT tox: qHTS for induction of synthetic lethality in tumor cells producing 2HG: qHTS for the HT-1080-NT fibrosarcoma cell line; 360,000 tested, 1.6% active; AID 686970, 2013; HT-1080-NT fibrosarcoma viability, CellTiter-Glo ATP luminescence, 48 h; Potency, µM (titrated, usually from 46.1 µM), hits mostly cytotoxic;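 further: NT is the 2HG producing partner of a matched IDH1 knockdown line; nearly all actives have a fitted effect of over 55% in size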
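Read-out is CellTiter-Glo luminescence after 10 minutes at room temperature, following 48 hours' compound treatment of HT-1080-NT cells (750 cells/well, RPMI, 5% FBS, 37 degrees C).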
ELG1 DNA repair: qHTS screen for small molecules that inhibit ELG1-dependent DNA repair in human embryonic kidney (HEK293T) cells expressing luciferase-tagged ELG1. HEK293T ELG1-luciferase reporter, luminescence, 16 h; DNA damage induced by 5-fluorouridine. Potency, µM (doses to about 46.1 µM), most hits filed as inhibitors. 330,000 tested, 2.3% active. AID 504467, 2011; further: nearly all actives have a fitted effect of over 55% in size
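HEK293T cells expressing luciferase-tagged ELG1 (2,000/well) received 5-Fluorouridine plus compound or DMSO for 16 hr at 37 °C. Luciferase was read by ONE-Glo luminescence after 30 min at room temperature.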
IL1B secr inh: qHTS for Inhibitors of Inflammasome Signaling: IL-1-beta AlphaLISA Primary Screen; THP-1 LPS/ATP IL-1B secretion, AlphaLISA, 16 h; stronger effect = lower value; 360,000 tested, 4.7% active; activity change, % at 57.5 µM; in the data active means activity change below about -50%; inconclusive means mostly about -30% to -49%
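Secreted IL-1B measured by AlphaLISA bead assay after 16 h compound exposure of THP-1 cells; compounds (final up to 57.5 uM) added 1 h before LPS (250 ng/mL) and ATP (1.25 mM) stimulation; lower signal means less secretion.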
DT40 TDP1 CPT: qHTS for Inhibitors of human tyrosyl-DNA phosphodiesterase 1 (TDP1): qHTS in cells in presence of CPT. Potency, µM (titrated, usually from 46.2 µM), most hits filed as inhibitors. chicken DT40 Tdp1-/-;hTDP1 cells + 20 nM CPT, ATP luminescence, 48 h. 420,000 tested, 12% active. AID 686979, 2013; further: nearly all actives have a fitted effect of over 55% in size
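Chicken DT40 Tdp1-/- cells stably complemented with human TDP1 were seeded at 400 cells/well in medium containing 20 nM camptothecin, exposed to pin-transferred compounds, and grown at 37 °C for at least 48 hr. Viability was read as ATP luminescence.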
Hits are given with their value; – = inactive; ? = inconclusive; · = no result given; ! = not confirmed by another sample; [ ] = remark or other dose. A selection: hits, their analogues and other compounds. The true share with any hit is near 19%. Unless noted, the call rests on the fitted dose curve; in most records, active means well fitted curve in the direction sought with a large enough effect; inconclusive means small, poorly fitted or top-dose-only effect, or another doubt; inactive means no such curve, though single readings can be large; an effect the other way counts as inactive or inconclusive.

SMILES | DT40 TDP1 no CPT | HT1080 IDH1KD tx | HT1080-NT tox | ELG1 DNA repair | IL1B secr inh | DT40 TDP1 CPT
Cc1cc(N2CCN(C)CC2)ccc1NC(=O)c1cccc(S(=O)(=O)N2CCc3ccccc3C2)c1 | 18µM | – | ? | – | -103 | 23µM
CCCCCCCCCN(CCCCCCCCC)c1ccc(/C=C/c2ccnc3ccccc23)cc1 | – | · | · | · | · | –
CC(=O)c1ccc(OCC(C)Oc2ccc(C#N)cc2)cc1 (stereo not given) | 23µM | – | – | – | – | ?
COc1cc(OC)cc(C(=O)NCCc2csc(-c3ccc(C(F)(F)F)cc3)n2)c1 | 18.4µM | · | · | · | · | ?
CCOc1ccc(Nc2nc(N)nc(CCl)n2)cc1 | 5.8µM | ? | 0.82µM | ? | -95.6 | 2.06µM
OCCN(CCO)CC(O)CN1c2ccccc2Sc2ccccc21 (stereo not given) | – | – | – | – | – | –
O=C(CCc1cn(Cc2ccc(F)cc2)c2ccccc12)NCCc1ccc(Cl)cc1 | 18µM | · | · | · | · | ?
O=c1[nH]c2cc3c(cc2cc1CN(Cc1nnnn1CC1CCCO1)C1CCCC1)OCO3 (stereo not given) | 13µM | – | – | 15µM | – | ?
CCN1CCSc2ccc(C(=O)NCc3cccc(F)c3)cc21 | 18µM | – | – | – | – | ?
COc1ccc(C(=O)CCC(=O)N2CCN(c3cccc(Cl)c3)CC2)cc1 | 23µM | – | – | – | – | 16µM
Cn1c(NCc2ccccc2)nc2c1c(=O)n(Cc1ccccc1)c(=O)n2C | ? | – | – | ? | – | –
O=C(N/N=C1\CCSc2ccc(F)cc21)c1cccnc1 | – | – | – | – | – | –
CC(=O)N1c2ccc(S(=O)(=O)NCc3ccccc3Cl)cc2CC1C (stereo not given) | 7.3µM | – | – | – | – | ?
Cc1cc(C)cc(NC(=S)N2CCC(NC(=O)c3ccco3)CC2)c1 | – | – | – | – | – | –
O=[N+]([O-])c1cc(S(=O)(=O)NCCCN2CCOCC2)ccc1Cl | – | – | – | ? | -64.3 | –
Cc1ccc(C2=Nc3ccccc3N=C(C(Cl)Cl)C2)cc1 | 16µM | ? | – | ? | – | 18µM
Cc1ccc(NS(=O)(=O)c2ccc(-c3csc(C)n3)s2)c(C)c1 | 16.4µM | ? | ? | ? | – | ?
Clc1ccc(CSc2nnc(-c3ccccn3)n2Cc2cccs2)cc1Cl | 18.4µM | ? | ? | · | – | ?
FC(F)Oc1ccccc1/C=N/n1cnc2ccccc21 | 18µM | – | – | ? | – | ?
COCC(=O)N1C[C@@H](C)[C@@H](OC)CN(C)C(=O)c2ccc(NC(=O)c3cnccn3)cc2OC[C@H]1C | – | – | – | · | – | –
CC(=O)N[C@@H](C)c1nc2ccccc2n1CCCN1CCN(c2nc(-c3ccc(C)cc3)cs2)CC1 | 1µM | – | – | ? | – | 1µM
CCOC(=O)C1CCN(Cc2ccc(C(=O)OC)cc2)CC1 | – | – | – | – | – | –
CCOC(=O)c1sc2nc(SCC(=O)N(CC)CC)n(CCCN3CCCC3=O)c(=O)c2c1C | – | – | – | ? | ? | 18.4µM
COc1cccc(CNC(=O)[C@@H]2CCCN2)c1 | – | – | – | · | – | –
CCOC(=O)N1Cc2cc3ccccc3nc2C1 | ? | – | – | · | – | ?
SMILES | DT40 TDP1 no CPT | HT1080 IDH1KD tx | HT1080-NT tox | ELG1 DNA repair | IL1B secr inh | DT40 TDP1 CPT
CC1CCC2(CC1)NC(=O)N(CC(=O)NC(=O)Nc1ccc3c(c1)OCCO3)C2=O (stereo not given) | – | – | – | ? | – | –
CCCCc1nnc(NC(=O)CCS(=O)(=O)c2ccc(Cl)cc2)s1 | 7.31µM | – | –[9.24 µM] | – | – | 6.51µM
COc1cc(OC)c(NC(=O)CCNC(=O)Cn2cnc3ccccc3c2=O)cc1Cl | ? | – | – | – | – | 18µM
O=S(=O)(NCCN1CCOCC1)c1ccc2ccccc2c1 | ? | – | – | – | – | –
Cc1cc(C)cc(Cn2cc(CN3CC(N4CCN(C)CC4)CS3(=O)=O)nn2)c1 (stereo not given) | – | – | – | · | – | –
Cc1cccc(Nc2nc(N)nc(CCl)n2)c1C | 16.4µM | 1.84µM | 1.64µM | 9.2µM | · | 10.3µM
c1ccc(C2=Nn3c(nnc3-c3cc(-c4ccccc4)n[nH]3)SC2)cc1 | ? | ? | ? | ? | – | ?
C#CC1(O)CC[C@H]2[C@@H]3CCC4=CCCC[C@@H]4[C@H]3CC[C@@]21C (stereo not given in full) | – | · | · | · | · | –
CC12C(=O)N(Cc3ccco3)C(=O)C1C1c3ccccc3C2c2ccccc21 (stereo not given) | 23.1µM | – | – | – | – | ?
CC1=C/C(=N\OS(=O)(=O)c2ccccc2)C(C)=CC1=O | 0.82µM | 9.2µM | 4.6µM | ? | -98 | 0.58µM
Cc1ccc(CCNC(=O)C2CC(=O)N(CCc3ccc(C)cc3)C2)cc1 (stereo not given) | – | · | · | · | · | –
CC1CCCC(NC(=O)CN2C(=O)c3cccnc3Oc3ccc(Cl)cc32)C1C (stereo not given) | – | – | – | – | – | –
CN(CCc1cn[nH]c1)C(=O)C1CCC(=O)N(CC2CCCCC2)C1 (stereo not given) | – | – | – | – | – | –
COCCn1c(=O)c(-c2cc(F)cc(F)c2)nc2cnc(OC)nc21 | – | · | · | · | · | –
C=C(C)Cn1c(SCC(=O)N/N=C/c2ccccc2)nc2ccccc2c1=O | – | – | – | ? | – | ?
Oc1ccc(Br)cc1CNc1cccc2cccnc12 | 26µM | ? | ? | ? | – | ?
CCCCn1c(CN2CCN(c3ccccc3)CC2)nc2c1c(=O)n(C)c(=O)n2C | 2.3µM | – | – | ? | – | 1.5µM
Cc1ccc(NC(=O)CC2Oc3ccccc3NC2=O)cc1C (stereo not given) | – | · | · | · | · | –
C[C@H](CO)N1C[C@H](C)[C@@H](CN(C)Cc2ccncc2)Oc2c(NC(=O)Cc3ccccc3)cccc2C1=O | ? | 15µM | ? | – | – | ?
COc1cccc(C(C)(O)c2nc(-c3cccs3)cs2)c1 (stereo not given) | ? | – | – | · | – | ?
COc1ccc(C(=O)N2CCCC2)cc1 | – | – | – | – | – | –
CCc1ccc(-c2csc(NC(=O)C3=COCCO3)n2)cc1 | ? | – | – | ? | – | 11.6µM
COc1ccc(OC)c(S(=O)(=O)Nc2cccc3c(O)cccc23)c1 | ? | – | – | · | – | 21µM
Cc1cccc(Nc2nnc(SCC3CCCCO3)s2)c1 (stereo not given) | ? | – | – | ? | – | 23.1µM
COc1ccccc1CNC(=O)c1cn(C)c2ccc(S(=O)(=O)N3CCC(C)CC3)cc2c1=O | – | · | · | · | · | –
Cc1ccc(-n2ncc(C(=O)N3CCN(c4cc(Cl)ccc4C)CC3)c2C2CCN(C(=O)OC(C)(C)C)CC2)cc1 | – | · | · | · | · | ?
